tim10-1 inh: inhibits growth of tim10-1 mutant yeast. AID 463190. hit rate 2.2% among 330,000. S. cerevisiae tim10-1 ts strain growth, BacTiter-Glo, 24 h. inhibition, % at 20 µM;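 active = inhibition of at least 40%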;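 also: mutant grown at 25 °C; 0% = DMSO wells with yeast and 100% = wells holding no yeast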
tim23-1 inh: growth inhibitors of tim23-1 mutant yeast; S. cerevisiae tim23-1 growth, BacTiter-Glo luminescence, 24 h; inhibition, % at 20 µM; hit rate 1.3% among 330,000; AID 463212;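 active = growth inhibition of the mutant yeast at or above 50%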;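 also: temperature-sensitive mutant grown at 25 °C; plate controls were DMSO-treated mutant yeast for no effect and medium wells lacking yeast for full effect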
TIM10 inh: inhibits growth of TIM10 yeast strain | hit rate 1.4% among 330,000 | inhibition, % at 10 µM | S. cerevisiae TIM10 strain growth, BacTiter-Glo luminescence, 24 h;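 active = inhibition of 40% or more at the single tested concentration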;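 also: wild-type TIM10 isogenic control strain grown at permissive 25 °C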
V-ATPase pH: yeast V-ATPase proton transport regulation by pHLuorin; S. cerevisiae, pHLuorin cytosolic pH fluorescence; response, % at 10 µM; hit rate 0.37% among 350,000; in the data active = response mostly above about 7.3%, no sharp cut-off; inactive = mostly below about 5.4%; also: actives read high
PfHsp90 yeast 2: growth inhibition of yeast expressing Plasmodium Hsp90; S. cerevisiae expressing PfHsp90, BacTiter-Glo ATP, 48 h; yeast lacking PDR1 and PDR3 efflux regulators; inhibition, % at 9.4 µM; hit rate 0.32% among 310,000; AID 504621;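 active = every replicate shows inhibition above about 80%, whatever the replicate mean, limit read from the data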;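 also: 0% = DMSO neutral controls and 100% = 20 µM radicicol positive controls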
tim10-1 conf: tim10-1 yeast growth inhibition, confirmed; shares compounds with tim10-1 inh; S. cerevisiae tim10-1 ts strain growth, BacTiter-Glo, 24 h; inhibition, % at 20 µM; hit rate 56% among 7,400; AID 463213;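 active = inhibition of yeast growth at or above a set limit in either of two repeat tests at 20 µM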;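 also: tim10-1 mutant grown at permissive 25 °C to find synthetic lethal compounds; 0% = DMSO yeast wells and 100% = medium wells without yeast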
tim10 confirm: TIM10 yeast growth inhibition, confirmed. inhibition, % at 10 µM. shares compounds with TIM10 inh. hit rate 63% among 4,600. S. cerevisiae tim10 strain growth, BacTiter-Glo luminescence, 24 h;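 active = inhibition of yeast growth at or above a set limit in either of two replicates at 10 µM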;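 also: this counterscreen used the strain with wild-type TIM10; 0% = yeast with DMSO and 100% = medium wells lacking yeast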
tim23-1 confirm: tim23-1 yeast growth inhibition, confirmed | shares compounds with tim23-1 inh | S. cerevisiae tim23-1 growth, BacTiter-Glo luminescence, 24 h | inhibition, % at 20 µM | hit rate 83% among 4,400;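 active = inhibition above about 39% in either of two replicate wells at 20 µM, limit read from the data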;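 also: temperature-sensitive tim23-1 mutant grown at 25 °C; 0% = DMSO wells with yeast and 100% = medium wells without yeast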
* hit, by the source's call; x = not tested or not shown. Rows were chosen to be rich in hits. Some 3.7% of all compounds tested hit in one or more screens of this group.

SMILES	tim10-1 inh	tim23-1 inh	TIM10 inh	V-ATPase pH	PfHsp90 yeast 2	tim10-1 conf	tim10 confirm	tim23-1 confirm
COc1cccc(NC(=O)C2CC(=O)n3cnnc3S2)c1 (configuration not stated)	43*	61*	41*	8	13	33*	12	59*
CCCN1C(=O)/C(=C2\SC(N3CCCCC3)=NC2=O)c2ccccc21	42*	50*	30	4	9	32*	x	48*
O=C(Cc1ccc(Cl)cc1)NN1C(=O)c2ccccc2C1=O	8	8	2	3	-1	x	x	x
COc1ccc(-c2cc(C(=O)N(C)Cc3cccc(OC)c3OC)c3ccccc3n2)cc1OC	53*	70*	50*	-1	-4	64*	50*	94*
O=[N+]([O-])c1ccc(C=Nc2cccc3ccccc23)s1	77*	79*	14	2	103*	77*	x	70*
O=C(c1ccc(Cl)cc1)C1CCN(CC(=O)N2CCCCC2)CC1	11	3	12	5	5	x	x	x
FC(F)(F)c1ccccc1/C=N/n1c(C2CCCCC2)n[nH]c1=S	48*	51*	33	6	-196	33*	x	51*
C=CC(=O)N=c1sc2ccccc2n1-c1ccccc1	51*	53*	33	1	-17	25	x	15
O=C(O)c1ccc(NC2=C/C(=N/S(=O)(=O)c3ccccc3)c3ccccc3C2=O)cc1	38	40	14	-7	-30	x	x	x
O=C(Oc1cccc2c(O)cccc12)c1ccccc1	47*	79*	-5	7	x	16	x	50*
COc1ccc(/C=C/C(=O)c2ccc([N+](=O)[O-])o2)cc1OC	91*	90*	96*	x	x	89*	98*	97*
Cc1ccc(NC(=O)c2nc(S(=O)(=O)Cc3ccccc3C)ncc2Cl)cc1C	42*	68*	-33	-4	-14	-54	x	60*
Cc1ccccc1C(=O)N1CCC(C(=O)Nc2ccc(S(=O)(=O)N3CCCCC3)cc2)CC1	20	11	15	-3	6	x	x	x
COc1ccc(NC(=O)COC(=O)/C=C/c2cnc3ccccc3n2)cc1	21	22	16	-2	-16	x	x	x
Clc1cc(Cl)cc(Nc2ccccc2CN(C/C=C/c2ccc3c(c2)OCO3)Cc2ccccc2)c1	x	x	x	2	x	x	x	x
CC1(C)Cc2ccccc2-c2nc3n(c(=O)c21)CCCS3	42*	51*	26	-1	-19	33*	x	60*
CCCCOc1cccc(/C=C(\C#N)C(=O)NC2CC2)c1	88*	89*	36	-2	-5	83*	x	85*
Cc1ccc(CSc2ncnc3ccccc23)cc1	12	12	0	0	-13	x	x	x
Cc1nc2ccc(NS(=O)(=O)c3c(F)cccc3F)cc2s1	9	22	4	-1	-9	x	x	x
CC(C)(C)C(=O)NC(=S)N1CCc2ccccc21	12	3	3	0	16	x	x	x
O=C1c2ccc(Oc3cccc([N+](=O)[O-])c3)cc2C(=O)N1c1ccccn1	46*	52*	62*	0	-30	54*	42*	65*
Nc1ncnc2c1ncn2[C@@H]1O[C@H](COP(=O)(O)O)[C@@H](O)[C@H]1O	87*	84*	76*	11	70	85*	66*	90*
COc1cc(/C=N/O)cc(Br)c1OC	8	8	-24	2	7	x	x	x
C/C(CC(C)(C)C1CCCCC1)=N\NC(N)=S	69*	78*	55*	6	-190	70*	73*	64*
Cc1ccccc1OCCN1C(=O)C(=O)c2cccc(C)c21	45*	60*	23	1	0	26	x	33
SMILES	tim10-1 inh	tim23-1 inh	TIM10 inh	V-ATPase pH	PfHsp90 yeast 2	tim10-1 conf	tim10 confirm	tim23-1 confirm
O[C@@H]1[C@@H](O)C=C2CCN3Cc4cc5c(cc4[C@H]1C23)OCO5 (some centres not stated)	88*	76*	90*	2	17	84*	89*	77*
CN(C)C1=NCCN1CC1CCCCCC1	-7	0	-11	6	-4	x	x	x
Cc1[nH]n(-c2ccccc2)c(=O)c1C(C[N+](=O)[O-])c1ccc(Br)cc1 (configuration not stated)	60*	89*	49*	6	122*	57*	69*	84*
CC12CCC(=O)C=C1CCCC2=O (configuration not stated)	x	x	x	1	x	x	x	x
CN(Cc1ccccc1)C1CCN(Cc2ccccc2[N+](=O)[O-])CC1	x	x	x	6	14	x	x	x
Cc1cc(OCC(=O)O/N=C(\N)c2ccccc2)cc(C)c1Cl	64*	73*	36	0	25	49*	x	80*
COc1ccc(Cn2c(SCc3ccccc3C)nc3cc(OC)c(OC)cc3c2=N)cc1	50*	51*	3	-3	11	-27	x	1
COc1ccc(O)c(-c2cc(-c3ccc(F)cc3)n[nH]2)c1	49*	63*	30	-1	-16	27	x	72*
Cc1cc(C)n(CC(=O)Nc2ccc(N3CCOCC3)c(Cl)c2)c(=O)c1C#N	-19	6	8	-7	-2	x	x	x
CCCCCC(=O)N/N=C/c1ccc([N+](=O)[O-])o1	22	22	26	-1	-18	x	x	x
CCOC(=O)N1CCN(C(=S)NC(=O)c2c(-c3c(Cl)cccc3Cl)noc2C)CC1	39	22	40	-1	0	x	22	x
COc1cccc(CNC(=O)CN2C(=O)COc3ccc(S(=O)(=O)N4CCC(C)CC4)cc32)c1	12	9	3	5	-9	x	x	x
COc1ccc(C(=O)C2CCN(S(=O)(=O)c3ccc4c(c3)OCCO4)CC2)cc1	56*	60*	68*	1	-14	57*	61*	46*
CCOC(=O)C1CCCN(S(=O)(=O)c2ccc3c(c2)N(C(C)=O)CCO3)C1 (configuration not stated)	12	9	8	3	10	x	x	x
CN(C)CCCNS(=O)(=O)c1ccc(NC2CCCCCC2)c([N+](=O)[O-])c1	-3	-1	-2	2	-6	x	x	x
O=c1oc(-c2ccc(Br)o2)nc2ccccc12	46*	54*	32	0	x	16	x	60*
COc1cccc(-n2nc(C(N)=O)c(O)cc2=O)c1	2	7	9	3	-7	x	x	x
CCN(c1ccc(NC(=O)COC(=O)C2CCN(c3ccc(C(F)(F)F)cn3)CC2)cc1)C(C)C	x	x	x	-4	x	x	x	x
COC(=O)[C@@H]1[C@@H](C#N)C2(c3ccccc3-c3ccccc32)N(c2ccc(Cl)cc2)N1C#N	50*	58*	44*	0	100*	36*	-4	63*

From PubChem
